Assay [1] is described as follows: NFAT Signaling Pathway (AID 444).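 Note: carbachol stimulus at about its EC50 of 1 µM final; % is set by controls: 0 for no effect and ±100 for the full control effect.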 The settings on record: Jurkat NFAT-bla M1, carbachol, beta-lactamase ratio, 5 h; at 17.2 µM (top of the series) unless noted. In short, it runs like this:
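Jurkat cells with NFAT-driven β-lactamase reporter and co-expressed M1 receptor, stimulated with carbachol (final 1 uM, ~EC50), compound titration, 5 h at 37 °C. CCF4 loaded 1 h at RT; 460/530 nm ratio gave %activity and AC50.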

Assay [2] can be described thus: Stat Signaling Pathway (AID 446).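 Note: ME-180 cervical cancer cells given 40 pM IL-6 alongside compound; SIE-controlled beta-lactamase reporter measured as 460/530 nm FRET emission ratio; % is set by controls: 0 for no effect and ±100 for the full control effect.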 The settings on record: ME-180 (cervical carcinoma) SIE beta-lactamase reporter, IL-6 stimulated, 5 h; at 17.2 µM (top of the series) unless noted. Put shortly:
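Overnight-plated ME-180 cells bearing a STAT Inducible Element beta-lactamase reporter; 5 h co-exposure to compound and 40 pM IL-6; values normalized to 300 pM IL-6 and 125 nM JAK inhibitor controls.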

The target in assay [3] is Glucocorticoid receptor (Homo sapiens) (UniProt P04150). Nature of the assay: GR-GFP Redistribution (AID 450;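 active = compounds whose dose series gives a full or clear partial fitted curve of increased nuclear translocation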; note: potency is the fitted concentration of half-maximal effect). The settings on record: U2OS GR-GFP nuclear translocation, laser cytometry, 2 h; series mostly up to 20.6 µM.

Unmarked numbers belong to inactive results. Results filed as inconclusive are left out. Activity calls are given as the source filed them. Unless noted, calls come from the whole dose curve; as a rule, active = well fitted curve in either direction with a large enough effect (not every such curve was filed as active); inconclusive = small, poorly fitted or top-dose-only effect, or another doubt; inactive = flat fitted curve, though single readings scatter.

Among the data in PubChem BioAssay (NCATS) are activity change, negative = inhibition, activity, negative = inhibition and Potency values, retold here.

Sequence of Glucocorticoid receptor (Homo sapiens) (P04150 whole entry, looked up): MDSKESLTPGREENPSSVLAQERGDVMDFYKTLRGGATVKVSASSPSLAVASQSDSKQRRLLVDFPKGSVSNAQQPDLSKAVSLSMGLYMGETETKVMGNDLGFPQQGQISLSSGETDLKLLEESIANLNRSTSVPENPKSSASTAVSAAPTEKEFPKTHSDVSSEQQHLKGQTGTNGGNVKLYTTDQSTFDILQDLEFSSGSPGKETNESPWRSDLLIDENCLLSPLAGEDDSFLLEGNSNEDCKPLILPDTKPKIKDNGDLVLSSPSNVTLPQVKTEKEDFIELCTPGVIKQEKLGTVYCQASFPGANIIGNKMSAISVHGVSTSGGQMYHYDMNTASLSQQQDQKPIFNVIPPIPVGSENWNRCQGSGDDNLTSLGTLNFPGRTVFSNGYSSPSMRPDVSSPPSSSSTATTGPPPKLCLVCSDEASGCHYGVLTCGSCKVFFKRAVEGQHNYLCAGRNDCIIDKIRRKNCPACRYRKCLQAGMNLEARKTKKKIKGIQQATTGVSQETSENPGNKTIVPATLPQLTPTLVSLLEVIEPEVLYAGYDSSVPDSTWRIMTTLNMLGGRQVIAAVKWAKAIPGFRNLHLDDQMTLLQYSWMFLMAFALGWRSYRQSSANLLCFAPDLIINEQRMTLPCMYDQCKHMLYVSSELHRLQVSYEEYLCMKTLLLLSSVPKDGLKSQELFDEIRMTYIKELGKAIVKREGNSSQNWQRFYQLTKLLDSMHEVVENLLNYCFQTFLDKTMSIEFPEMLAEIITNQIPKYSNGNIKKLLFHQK

As to `CC1(C)CC(=O)C(C=NCC(O)c2ccccc2)=C(O)C1` (centres undefined), the activity change, negative = inhibition in assay [1] was -0.832%. Besides, the activity, negative = inhibition in assay [2] was 8.79%. The Potency in assay [3] was above 20.6 µM.

Consider `NC(=O)CSc1nnc2n(-c3ccccc3)c(=O)c3c4c(sc3n12)CCCCC4`, for which, in assay [1], the activity change, negative = inhibition is -30%. Further, the activity, negative = inhibition in assay [2] is 9.67%. In addition, the Potency in assay [3] is above 20.6 µM.

For `Cn1c(Cl)nc2c1c(=O)n(Cc1cccc(Br)c1)c(=O)n2C`, in assay [1], the activity change, negative = inhibition was -23.7%. Also, the activity, negative = inhibition in assay [2] is 12.7%. The Potency in assay [3] was above 20.6 µM.

`Cc1cc(C)n(S(=O)(=O)Cc2ccccc2)n1`: the activity change, negative = inhibition in assay [1] was -1.74%. Also, the activity, negative = inhibition in assay [2] was 14.5%. Besides, the Potency in assay [3] was above 20.6 µM.

Consider `Cc1ccc(Cn2ncc3c(N4CCN(c5ccc(C)cc5)CC4)ncnc32)cc1`, for which the activity change, negative = inhibition in assay [1] was -24.6%. The activity, negative = inhibition in assay [2] is -13.5%. Moreover, in assay [3], the Potency was above 20.6 µM.

Regarding `Cc1ccc(-n2ncc3c(NCc4cccnc4)ncnc32)c(C)c1`, the activity change, negative = inhibition in assay [1] is -27.9%. Also, the activity, negative = inhibition in assay [2] is -18.9%. Besides, the Potency in assay [3] is above 20.6 µM.

Regarding `COc1cccc(-c2nc(NCc3ccco3)c3ccccc3n2)c1O`, the activity change, negative = inhibition in assay [1] is 7.35%. For the same compound, the activity, negative = inhibition in assay [2] is -8.59%. Also, the Potency in assay [3] was above 20.6 µM.

As to `COc1ccc(CC(=O)Nc2cccc(-c3nnc(-c4ccco4)o3)c2)cc1`, in assay [1], the activity change, negative = inhibition is 29.9%. Besides, the activity, negative = inhibition in assay [2] is -27.7%. In assay [3], the Potency is above 20.6 µM.

Turning to `COC(=O)c1ccn(C(=O)c2ccc(Cl)cc2)n1`, the activity change, negative = inhibition in assay [1] was -8.81%. In addition, the activity, negative = inhibition in assay [2] was -10.2%. The Potency in assay [3] was above 20.6 µM.

Take `COc1cccc(-c2nnc3sc(-c4ccccc4)nn23)c1`: the activity change, negative = inhibition in assay [1] is -8.12%. Also, the activity, negative = inhibition in assay [2] is -8.55%. Besides, the Potency in assay [3] was above 20.6 µM.

Regarding `CCOc1ccc(C2C(C#N)=C(N)Oc3cc(C)n(CCN4CCOCC4)c(=O)c32)cc1OCC` (centres undefined), the activity change, negative = inhibition in assay [1] is 7.01%. In addition, the activity, negative = inhibition in assay [2] was 0.201%. Moreover, the Potency in assay [3] was above 20.6 µM.

As for `N#Cc1nc(-c2cccs2)oc1NCc1ccccc1`, the activity change, negative = inhibition in assay [1] was -20.6%. Also, the activity, negative = inhibition in assay [2] was -1.04%. Moreover, the Potency in assay [3] is above 20.6 µM.

For the compound `Cc1cccc(N2CN=c3s/c(=C\c4ccncc4)c(=O)n3C2)c1`, the activity change, negative = inhibition in assay [1] is -17.2%. The activity, negative = inhibition in assay [2] is -0.937%. Besides, the Potency in assay [3] is above 20.6 µM.

Take `Cc1cc(=O)[nH]c(SCC(=O)c2ccccc2)c1C#N`: the activity change, negative = inhibition in assay [1] is 14.5%. In assay [2], the activity, negative = inhibition was -5.21%. Further, in assay [3], the Potency is above 20.6 µM.

In the case of `CCC1(C)Cc2ccccc2-c2nc(NCCO)n(-c3ccccc3)c(=O)c21` (centres undefined), in assay [1], the activity change, negative = inhibition is 6.29%. Further, the activity, negative = inhibition in assay [2] was -2.14%. The Potency in assay [3] is above 20.6 µM.

Regarding `COc1cc(C2C(C#N)=C(N)Oc3cc(C)n(CCc4ccccc4)c(=O)c32)cc2c1OCO2` (centres undefined), the activity change, negative = inhibition in assay [1] was -4.95%. In addition, the activity, negative = inhibition in assay [2] was -6.08%. The Potency in assay [3] was above 20.6 µM.

In the case of `CCOC(=O)c1[nH]c2ccc(OC)cc2c1NC(=O)CN1CCN(c2ccccn2)CC1`, the activity change, negative = inhibition in assay [1] was -9.84%. In addition, the activity, negative = inhibition in assay [2] was -2.44%. In addition, the Potency in assay [3] was above 20.6 µM.

In the case of `C=C(C)CC1N(c2cccc(OC)c2)C(=O)[C@@H]2C(C(=O)O)[C@H]3C=C[C@@]12O3` (some centres undefined), the activity change, negative = inhibition in assay [1] was 5.5%. In addition, the activity, negative = inhibition in assay [2] is 3.15%. In addition, the Potency in assay [3] was above 20.6 µM.

As for `CCCn1c(SCC(N)=O)nc2c(c1=O)C1(CCCC1)Cc1ccccc1-2`, the activity change, negative = inhibition in assay [1] was -22.4%. In assay [2], the activity, negative = inhibition was -8.32%. The Potency in assay [3] is above 20.6 µM.

Turning to `N#Cc1nc(-c2cccs2)oc1NCc1ccccc1Cl`, the activity change, negative = inhibition in assay [1] was -29.4%. Also, in assay [2], the activity, negative = inhibition is -12.6%. In assay [3], the Potency was above 20.6 µM.

On to `COc1cccc(OC)c1OCC(C)CNCC1CCCO1` (centres undefined), for which the activity change, negative = inhibition in assay [1] is -18.8%. For the same compound, in assay [2], the activity, negative = inhibition is 10.2%. In assay [3], the Potency is above 20.6 µM.

For `CCSC1=C(C#N)C(c2cccs2)C(C(=O)OC)=C(C)N1` (centres undefined), the activity change, negative = inhibition in assay [1] is 2.23%. The activity, negative = inhibition in assay [2] is -15.6%. Moreover, the Potency in assay [3] was above 20.6 µM.

Turning to `O=C(O)CSCC(=O)Nc1ccc(S(=O)(=O)N2CCCCC2)cc1`, the activity change, negative = inhibition in assay [1] was 5.47%. In assay [2], the activity, negative = inhibition was 23%. The Potency in assay [3] was above 20.6 µM.

Take `COc1cccc(-c2nnc3sc(-c4ccc(C)cc4)nn23)c1`: the activity change, negative = inhibition in assay [1] is -10.2%. Moreover, the activity, negative = inhibition in assay [2] was 1.68%. Moreover, the Potency in assay [3] is above 20.6 µM.

Regarding `Cc1cc(C)c(C#N)c(SCC(=O)N2CCN(Cc3ccccc3)CC2)n1`, the activity change, negative = inhibition in assay [1] is -24.4%. In addition, the activity, negative = inhibition in assay [2] is 11.8%. For the same compound, the Potency in assay [3] was above 20.6 µM.

As for `Cc1nc2sc3c(c2c(=O)o1)CC(C)(C)OC3`, the activity change, negative = inhibition in assay [1] was -10.1%. The activity, negative = inhibition in assay [2] was -8.31%. The Potency in assay [3] was above 20.6 µM.

In the case of `CCOC(=O)N1CCN(c2ncnc3c2cnn3-c2ccc(OC)cc2)CC1`, the activity change, negative = inhibition in assay [1] is 10.2%. Besides, the activity, negative = inhibition in assay [2] is -2.17%. In addition, in assay [3], the Potency was above 20.6 µM.

For the compound `COc1ccc(OCC(O)Cn2c(Nc3cccc(C)c3)nc3c2c(=O)n(C)c(=O)n3C)cc1` (centres undefined), the activity change, negative = inhibition in assay [1] was 8.48%. The activity, negative = inhibition in assay [2] is -15.9%. Further, in assay [3], the Potency was above 20.6 µM.

Regarding `CCN1CCc2c(C#N)c(N3CCCCC3)nc(N3CCOCC3)c2C1`, the activity change, negative = inhibition in assay [1] was -1.02%. Moreover, the activity, negative = inhibition in assay [2] is 18.4%. Also, the Potency in assay [3] is above 20.6 µM.

Consider `CC(C)Cc1nc(N2CCN(C(=O)C(C)C)CC2)c(C#N)c2c1CCC2`, for which, in assay [1], the activity change, negative = inhibition is -19.4%. The activity, negative = inhibition in assay [2] is 7.39%. Further, the Potency in assay [3] is above 20.6 µM.

In the case of `COCCNc1cc(C)c(C#N)c2nc3ccccc3n12`, the activity change, negative = inhibition in assay [1] is 12.9%. For the same compound, the activity, negative = inhibition in assay [2] is 4.06%. Besides, the Potency in assay [3] was above 20.6 µM.

Turning to `O=C(c1ccc2c3c(cccc13)C(=O)N(O)C2=O)N1CCCCC1`, in assay [1], the activity change, negative = inhibition is 0.433%. In assay [2], the activity, negative = inhibition is 22.1%. Moreover, the Potency in assay [3] is above 20.6 µM.

Turning to `C[C@H](O)[C@@H]1C(=O)N2C(C(=O)O)=C(SCCN=CN)C[C@@H]12`, the activity change, negative = inhibition in assay [1] was -9.39%. Moreover, in assay [2], the activity, negative = inhibition was -2.21%. The Potency in assay [3] was above 20.6 µM.

Turning to `CCn1cc(C(=O)NCc2ccco2)c(=O)c2cc(F)c(N3CCN(C(=O)c4ccco4)CC3)cc21`, the activity change, negative = inhibition in assay [1] is -28.1%. For the same compound, in assay [2], the activity, negative = inhibition was -28.5%. For the same compound, the Potency in assay [3] was above 20.6 µM.

As to `CCCc1cc(-n2ccnc2C)n2c(nc3ccccc32)c1C#N`, the activity change, negative = inhibition in assay [1] was 6.63%. Besides, in assay [2], the activity, negative = inhibition is -3.66%. The Potency in assay [3] was above 20.6 µM.

On to `CCCCCOc1ccc(Cl)cc1CN1CCOCC1`, for which the activity change, negative = inhibition in assay [1] was 4.03%. In assay [2], the activity, negative = inhibition was 4.37%. Also, the Potency in assay [3] is above 20.6 µM.

As for `CN(C)C/C(Cl)=C(\Cl)c1ccccc1`, the activity change, negative = inhibition in assay [1] was -119% (active). Moreover, the activity, negative = inhibition in assay [2] is -22.6%. Moreover, the Potency in assay [3] is above 20.6 µM.

Consider `CCOc1ccc(S(=O)(=O)N(C)CCO)cc1-c1nc2c(C(C)(C)C)nn(C)c2c(=O)[nH]1`, for which the activity change, negative = inhibition in assay [1] was 6.99%. For the same compound, the activity, negative = inhibition in assay [2] was -3.41%. Besides, the Potency in assay [3] is above 20.6 µM.
